Laboratory results as given in PubChem BioAssay.

Experiment: probe aInhba binding on compound microarray – biochemical, small-molecule microarray, 635/667 nm fluorescence, primary screen (AID 1148);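 note: score merges 667nm spot fluorescence with signal-to-noise for antibody binding to printed compounds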
Conditions: higher = more signal

Row | SMILES | composite z-score
1 | CC[C@@H]1C=C(C(=O)O)[C@H](c2ccc(Br)cc2)N1S(=O)(=O)c1ccc(C)cc1 | 0.222
2 | O=C1c2ccccc2[C@](Cc2ccccc2I)(C(=O)NCCN2CCOCC2)[C@H](c2ccc(CO)cc2)N1Cc1ccccc1Cl | 0.62
3 | COC(=O)[C@@]1(Cc2ccc(OC)cc2)[C@H]2c3cc(C(=O)N4CCCC4)n(CCN4CNCC4=O)c3C[C@H]2CN1C(=O)c1ccccc1 | 1.59
4 | COC(=O)[C@@]1(Cc2ccc(OC)cc2)[C@@H]2C(=CC(=O)[C@H]2CC(=O)C(=O)N2CCCC2)CN1C(=O)c1ccccc1 | 0.0694
5 | C=CCNC(=O)[C@@H]1[C@H]2C(=O)O[C@H](c3ccccc3)[C@H](c3ccccc3)N2[C@H](c2ccc(O)cc2)[C@@]12C(=O)N(C(=O)OCCOC)c1ccc(C#CCNC(N)=O)cc12 | -0.131
6 | Cc1ccc(S[C@]2(C(=O)NCCCN(C)C)CC(=O)N(Cc3cc(C(F)(F)F)cc(C(F)(F)F)c3)[C@@H]2c2ccc(CO)cc2)cc1 | 0.0363
7 | COc1ccc([Si](C)(C)[C@H]2[C@H](CCO)O[C@@]3(C(=O)N(Cc4ccc(N(C=O)c5ccccc5)cc4)c4ccccc43)[C@@H]2C)cc1 | -0.157
8 | [N-]=[N+]=Nc1ccccc1[C@H]1OC(c2ccc(OCCCO)cc2)=N[C@@]1(CCS(=O)(=O)c1ccccc1)C(N)=O | 0.668
9 | NC(=O)NCC#Cc1ccc2c(c1)[C@]1(C(=O)N2)[C@H](c2ccccc2OCCO)N2[C@H](c3ccccc3)[C@H](c3ccccc3)OC(=O)[C@H]2[C@@H]1C(=O)Nc1nc2ccccc2s1 | 0.0314
